# Most compounds without a hit are left out; they make up all but 12% or so of the library.
# BAZ2B inh: BAZ2B (human) inhibition; Q9UIF8; AlphaScreen BAZ2B-H3K14Ac peptide displacement; Potency, µM (top dose mostly 114 µM), for the others: at the top dose activity change, negative = inhibition, most hits filed as inhibitors; hit rate 4.4% among 360,000; AID 504333; note: % is set by controls: 0 for no effect and ±100 for the full control effect; nearly all actives have a fitted effect of over 60% in size
#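 Compounds, titrated to a top concentration of 110 uM, were incubated 30 min at room temperature with preformed BAZ2B/acetyl-K14 H3 peptide complex (50 nM each). Proximity signal was measured by AlphaScreen after 20 min with beads.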
# JMJD2A Tudor inh: inhibitors of human JMJD2A Tudor domain. O75164. AlphaScreen JMJD2A-Tudor / H3K4me3 peptide binding. Potency, µM (highest dose often 114 µM), for inactives: at the highest dose activity change, negative = inhibition, hits mostly inhibitors. hit rate 4.4% among 390,000. AID 504339; note: % is set by controls: 0 for no effect and ±100 for the full control effect; nearly all actives have a fitted effect of over 50% in size
# HP1b binding inh: HP1-beta chromodomain-methylated histone interaction inhibition; AlphaScreen HP1-beta / biotin-H3K9me3 peptide binding; Potency, µM (series often up to 114 µM), inactives show at the highest dose activity change, negative = inhibition, usual class: inhibitors; hit rate 0.56% among 390,000; P83916; note: nearly all actives have a fitted effect of over 70% in size
# Target sequence (P83916 whole entry, looked up): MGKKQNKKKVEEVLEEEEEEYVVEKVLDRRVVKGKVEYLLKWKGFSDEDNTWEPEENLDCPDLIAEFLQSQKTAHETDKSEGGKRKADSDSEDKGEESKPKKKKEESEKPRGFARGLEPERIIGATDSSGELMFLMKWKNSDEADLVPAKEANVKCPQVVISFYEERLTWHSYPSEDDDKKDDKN
#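 Compound inhibition of the preformed complex between 50 nM HP1-beta and 50 nM biotinylated H3K9me3 peptide was read by AlphaScreen. Buffer was PBS pH 7.4 with 0.01% Tween-20. Incubations ran 30 min at room temperature, with 10 ug/mL donor/acceptor beads.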
# G9a inh: blocks human histone lysine methyltransferase G9a. Q96KQ7. G9a H3K9 monomethylation, AlphaScreen, 2 h. Potency, µM (series often up to 102 µM), without a hit: top-dose activity, negative = inhibition, most hits filed as inhibitors. hit rate 8.8% among 350,000. AID 504332; note: % is set by controls: 0 for no effect and ±100 for the full control effect; nearly all actives have a fitted effect of over 75% in size
# Target sequence (Q96KQ7 913-1193 limits assumed): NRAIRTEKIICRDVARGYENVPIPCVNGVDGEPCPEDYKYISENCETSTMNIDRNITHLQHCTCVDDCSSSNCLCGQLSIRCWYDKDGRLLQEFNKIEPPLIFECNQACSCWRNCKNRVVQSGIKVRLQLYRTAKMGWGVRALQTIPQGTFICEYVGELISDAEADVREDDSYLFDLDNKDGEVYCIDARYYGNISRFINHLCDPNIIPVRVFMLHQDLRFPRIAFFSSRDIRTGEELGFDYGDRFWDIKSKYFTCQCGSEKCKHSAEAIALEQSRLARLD
#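 Signal arises when biotinylated H3K9 peptide, once monomethylated, bridges streptavidin donor and antibody-captured acceptor beads. Enzyme at 20 nM was preincubated 15 min with test compounds; peptide 500 nM and SAM 20 uM then reacted for 2 h.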
# Sfp PPTase inh: blocks B. subtilis Sfp PPTase activity; hit rate 3.5% among 310,000; Biochemical Sfp PPTase activity, qHTS; Potency, µM, for inactives: largest response in the series, negative = inhibition, hits mostly inhibitors;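 note: the enzyme is Sfp with the accession as filed and its product quenches rhodamine fluorescence; 0% = enzyme reaction without inhibitor and -100% = no enzyme wells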
#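 Fluorescence-quenching assay with 15 nM Sfp, 5 uM rhodamine-CoA and 12.5 uM BHQ-2-labelled ybbR peptide in pH 7.6 Hepes/MgCl2 buffer. Enzyme was pre-incubated with compound for 15 min at room temperature. Rate was taken from the 30-min fluorescence change (525/598 nm).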
# L3MBTL1 block: inhibitors of human L3MBTL1. Q9Y468. AlphaScreen L3MBTL1–H3K9me1 peptide binding. Potency, µM (doses to about 57.1 µM), inactives show top-dose activity, negative = inhibition, most hits filed as inhibitors. hit rate 0.66% among 230,000. AID 485360; note: % is set by controls: 0 for no effect and ±100 for the full control effect; nearly all actives have a fitted effect of over 60% in size
#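 Displacement of a biotinylated histone H3(1-15) peptide monomethylated at Lys9 (75 nM) from L3MBTL1 (50 nM) was measured by AlphaScreen after a 30 min room-temperature compound incubation; cefsulodin titration served as intraplate control.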
# Numbers without * were called inactive; ? = inconclusive; . = no result shown; ! = not active in a repeat; [ ] = another dose, or the depositor's remark. Calls come from the whole dose curve; as a rule, active = well fitted curve in the direction sought with a large enough effect; inconclusive = small, poorly fitted or top-dose-only effect, or another doubt; inactive = no such curve, though single readings can be large; an effect the other way counts as inactive or inconclusive. Potency is the fitted concentration of half-maximal effect.
SMILES,BAZ2B inh,JMJD2A Tudor inh,HP1b binding inh,G9a inh,Sfp PPTase inh,L3MBTL1 block
CCc1ccc(NC(=O)c2ccc(Cn3nc(N4CCN(c5ccccc5)CC4)ccc3=O)o2)cc1,50.1µM*,?,2.3%,?,.,.
COc1ccc(CNCCCSc2nnnn2C)c(OC)c1,3.0%,-2.3%,49.4%,-1.6%[59 µM],.,.
Cc1csc(NC(=O)c2cc3ccccc3o2)n1,8.8%,-18.6%,30.5%,1.5%[12.7 µM],.,-5.5%
Cc1cccc(NC(=O)c2ccccc2NC(=O)c2ccco2)c1,?,-1.3%,26.4%,39.8µM*,?,.
Cc1cc(C)c2sc(N(CCCN(C)C)C(=O)CN3C(=O)c4ccccc4C3=O)nc2c1,?,-14.0%[11.4 µM],63.3%,50.1µM*,-12.9%,4.4%
O=C(c1ccc(F)cc1)N1CCN(Cc2ccccc2)CC1,-3.7%,-31.7%,25.5%,16.9%,6.0%,0.0%
Cc1ccccc1NC(=S)N/N=C1\CC(C)(C)Oc2ccc(O)cc21,?,39.8µM*,?,35.5µM*,17.3%,.
Cc1cnc(NC(=O)CSc2ccc(Cl)cc2)s1,4.3%,-22.2%,28.3%,48.8%[12.7 µM],12.5%,0.0%
CC(=O)N1CC=C2C(C#N)=C(N)C(C#N)(C#N)C(C)C2C1 (centres undefined),-6.9%,-12.2%,46.3%,?,-4.8%,-28.5%[11.4 µM]
O=C1CC(SC2=NCCS2)C(=O)N1c1ccc(Br)cc1 (centres undefined),-3.2%,6.4%[57.1 µM],53.3%,44.7µM*,17.7%,4.4%
Cc1ccc(NC(=O)CN2C(=O)C3(SCC(=O)N3c3ccc(F)c(F)c3)c3ccccc32)c(C)c1 (centres undefined),0.2%[57.1 µM],-17.2%,27.1%,-31.3%[59 µM],.,.
CC(=O)c1ccc(NC(=O)c2sc(-n3nc(C)c(CCC(C)C)c3C)nc2C)cc1,-4.1%,-19.2%,44.2%,-3.7%[59 µM],.,.
CCOC(=O)c1c(NC(=O)c2ccc(C)cc2)sc2c1CC(C)(C)OC2,59.1%,51.3%,25.6%,15.8%[12.7 µM],25.1µM*,.
COc1ccc(N2CCN(C(=O)c3ccccc3Br)CC2)c([N+](=O)[O-])c1,-30.3%,?,-21.9%,56.2µM*,3.4%,-15.5%
CC(=O)N1[C@H](Cc2ccccc2)C=C[C@]1(C)C(=O)NCc1ccc(C)o1,-10.8%,-20.1%,19.5%,6.31µM*,44.7µM*!,-21.6%
Cc1nc(C2COc3ccccc3O2)sc1C(=O)O (centres undefined),-1.4%,11.4%[57.1 µM],50.2%,5.0%,14.6%,5.7%
O=[N+]([O-])c1cccc2c1ccc1ncccc12,-2.2%,-8.1%,10.4%,12.2%[2.33 µM],11.1%,.
N#CC1=C(N)C(C#N)(C#N)C2(CCC3(CC2)OCCO3)C2CC3(CC=C12)OCCO3 (centres undefined),100µM*,-15.2%,33.2%,-1.8%[59 µM],2.7%,-0.1%
Cc1ccc(C2=NN(C(=O)CCl)C(c3cccs3)C2)o1 (centres undefined),-9.6%,-12.5%,24.2%,12.6µM*,50.1µM*,16.0%
COc1cc2nc(SCC(=O)Nc3ccccc3C)n3nc(CCn4c(C)nc5ccccc54)nc3c2cc1OC,.,?,19.6%,?,.,.
C[C@H](NC(=O)[C@@H]1Cc2ccccc2CN1)C(=O)NC1CCCCC1,-23.6%,-13.6%,22.3%,79.4µM*,-0.4%,.
COCCNC(=O)[C@@]1(Cc2ccccc2)C=C[C@@H](C)N1C(=O)OC,.,.,.,.,17.1%,.
Cc1ccnc(NC(c2cc(C)ccc2O)c2ccc3cccnc3c2O)c1 (centres undefined),22.4µM*,28.2µM*,7.0%,10µM*,.,.
CCCOc1ccc(/C(O)=C2/C(=O)C(=O)N(CCN(C)C)C2c2ccc(O)c(OC)c2)cc1 (centres undefined),9.2%,-29.4%,49.6%,44.7µM*,7.9%,6.8%
O=C(CSc1nnc(-c2ccco2)n1Cc1ccco1)NCc1cccs1,-0.2%,-14.5%[57.1 µM],48.3%,-11.9%[59 µM],10.9%,4.7%
Cc1ccc(-c2nc(C(=O)NC3CCCCCC3)no2)cc1,.,15.8µM*,46.2%,.,.,.
Fc1ccc(Nc2ncnc3onc(-c4cccc(Cl)c4)c23)c(F)c1,-0.2%,-10.3%,32.2%,-5.1%[59 µM],.,.
Cc1cc(=O)oc2c(CN(C)Cc3ccccc3)c(O)ccc12,-5.9%,4.4%,44.8%,-64.8%[59 µM],-10.6%,7.4%

# Bioassay records (PubChem)
